Hits are enriched below; roughly 2% of the tested compounds scored in any of these assays.
LGR2 antag: blocks bursicon-induced cAMP signaling via Drosophila LGR2 | HEK293 LGR2, CRE-luciferase, bursicon-stimulated, 4 h | inhibition, % at 9.99 µM | 380,000 compounds, 0.35% hits;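 active = drop in luminescence signal, shown as inhibition above about 50% in the replicate tests, limit read from the data, passing the limit was not always enough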;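 also: agonist challenge used bursicon conditioned medium at about half maximal strength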
CF NFkB block: blocks PAF-induced NF-kB reporter in cystic fibrosis cells | KKLEB NF-kB-GFP reporter, GFP fluorescence overnight | inhibition, % at 5 µM | 360,000 compounds, 0.86% hits | AID 588850;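 active = at least 50% inhibition at 5 µM, scaled per plate between neutral and stimulator controls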;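 also: PAF is a Pseudomonas aeruginosa culture filtrate used as stimulus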
PAX8 reporter: inhibitors of PAX8 transcriptional activity in RMG-I cells | RMG-I TPO-luciferase reporter, SteadyGlo, 24 h | inhibition, % at 12.6 µM | 360,000 compounds, 1.2% hits | AID 652154;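 active = mean replicate inhibition at least 60% with every replicate also reaching 60%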;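 also: luciferase light reporting Pax8 driven TPO promoter activity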
KKLEB tox: counter-screen for CF NF-kB inhibitors: cytotoxicity | KKLEB CF airway cells viability, ATPlite luminescence, overnight; active compounds read low; cells stimulated with P. aeruginosa culture filtrate | activity change (cytotoxicity), % at 5 µM | 360,000 compounds, 0.36% hits;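 active = corrected activity change at or below -50% at 5 µM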
Shn3 inh set2: Schnurri-3 reporter inhibition in Clone20 osteoblasts; Clone20 osteoblast Shn3 3'UTR firefly luciferase, 24 h; inhibition, % at 12.5 µM; 360,000 compounds, 0.52% hits;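 active = mean inhibition of at least 75% with every replicate also reaching 75%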
EWS-Fli block: inhibitors of EWS/Fli oncoprotein transcriptional activity. A673 NR0B1-luciferase reporter, viability-normalised. inhibition, % at 12.6 µM. 350,000 compounds, 0.67% hits;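 active = mean inhibition of at least 50% after viability correction, with every replicate also passing that limit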;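 also: firefly luciferase signal divided by Alamar Blue viability fluorescence both relative to DMSO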
Numbers stand for hits; i = inactive; nt = no result shown.

SMILES	LGR2 antag	CF NFkB block	PAX8 reporter	KKLEB tox	Shn3 inh set2	EWS-Fli block
COc1ccc(CN(C)C[C@H]2OCCCC[C@@H](C)Oc3ccc(NC(=O)Nc4cccc5ccccc45)cc3C(=O)N([C@H](C)CO)C[C@H]2C)cc1	i	nt	i	nt	nt	71.8
C[C@@H]1CN([C@@H](C)CO)C(=O)c2cc(NS(=O)(=O)c3ccc(F)cc3)ccc2O[C@@H]1CN(C)C(=O)Nc1ccc(C(F)(F)F)cc1	i	nt	70.7	nt	nt	i
Cc1ccc(S(N)(=O)=O)cc1	i	i	nt	i	i	i
CCOC(=O)c1cccc(C(=O)Nc2nc3ccc(OC)cc3s2)n1	i	i	i	-55	i	i
COc1ccc(CNC(=O)c2cc3c(C)nc4ccccc4c3o2)c(OC)c1	nt	i	nt	i	89.7	nt
CCOc1ccc(OCc2cccc(C(=O)O)c2)cc1	102.4	i	nt	i	88.7	88.1
CCn1cc(CN(C)S(=O)(=O)c2ccc3ccccc3c2)c(C)n1	i	i	i	i	90	nt
COc1cc(C2Oc3ccccc3C=C2[N+](=O)[O-])cc(OC)c1OC (centres undefined)	i	i	i	i	i	52
Cc1ccc(Cn2c(=N)n(CC(O)COc3ccccc3)c3ccccc32)cc1 (centres undefined)	i	i	nt	i	i	i
Cc1cccc(Oc2ccc(N)cc2)c1	nt	i	nt	i	i	nt
CCCCCCCCN1C(=O)[C@@H](CC(=O)N2CCN(C(=O)c3ccco3)CC2)C[C@@]2(C(=O)OC)C1=C[C@H](C(C)(C)C)O[C@@H]2C	i	nt	84.1	nt	nt	i
O=C(C[C@@H]1CC[C@H]2[C@@H](COC[C@@H](O)CN2Cc2ccc(F)cc2)O1)NCCc1ccccc1	i	nt	i	nt	nt	i
CC(=O)Nc1cc2ccccc2oc1=O	i	i	i	i	i	i
CN(N=Nc1nc[nH]c1C(N)=O)C1CCCCC1	i	i	100	i	i	i
C[C@H](CO)N1C[C@H](C)[C@H](CN(C)C(=O)Nc2cccc3ccccc23)Oc2ccc(NS(=O)(=O)c3cccs3)cc2C1=O	i	nt	nt	nt	nt	i
C[C@H]1CN([C@@H](C)CO)S(=O)(=O)c2ccc(C#Cc3cccc(F)c3)cc2O[C@H]1CN(C)C(=O)CN1CCOCC1	i	nt	nt	nt	nt	i
CCOC(=O)CC1CCCCN1C(=O)c1cc(COc2cccc3cnccc23)on1 (centres undefined)	i	i	i	i	89.3	i
C=CCNc1nc(NCc2ccc(NC(C)=O)cc2)c2sc(-c3ccccc3)cc2n1	i	i	i	-60.5	i	i
CN1CCN(c2ccc(NC(=O)N3CCc4ccccc43)cc2)CC1	60	i	i	i	i	62
COc1ccc(S(=O)(=O)Oc2ccc3ccccc3c2)cc1	i	i	i	i	i	i
Nc1ccccc1O	nt	53	nt	i	i	nt
CCOC(=O)c1c(C)[nH]c(C2=NNC(=Nc3ccccc3OC)SC2)c1C	i	i	74	i	i	i
CCCS(=O)(=O)c1ncc(Cl)c(C(=O)Nc2ccc(S(=O)(=O)Nc3ncccn3)cc2)n1	i	i	i	i	i	i
CCOC(=O)C1=C(C)NC(SC)=C(C#N)C1CC(C)C (centres undefined)	i	i	i	i	i	54.1
C[C@@H]1CCCCO[C@H](CN(C)Cc2ccc(C(F)(F)F)cc2)[C@H](C)CN([C@@H](C)CO)C(=O)c2cc(NS(=O)(=O)c3ccc(F)cc3)ccc2O1	i	nt	82.7	nt	nt	i
SMILES	LGR2 antag	CF NFkB block	PAX8 reporter	KKLEB tox	Shn3 inh set2	EWS-Fli block
CC(C)N1CCN(c2ccc(OCC3COC(Cn4cncn4)(c4ccc(Cl)cc4Cl)O3)cc2)CC1 (centres undefined)	i	i	i	i	95	i
C[C@@H]1CCCCO[C@H](CN(C)C(=O)Cc2ccccc2)[C@H](C)CN([C@@H](C)CO)C(=O)c2cc(NC(=O)Nc3ccc(C(F)(F)F)cc3)ccc2O1	i	nt	78.6	nt	nt	i
O=C(N[C@H]1CC[C@@H](CCNS(=O)(=O)c2ccc(F)cc2)O[C@H]1CO)c1ccccn1	i	nt	i	nt	nt	i
COc1ccc([Si](C)(C)[C@@H]2[C@@H](CCO)O[C@]3(C(=O)N(Cc4cccc(NC(C)=O)c4)c4ccccc43)[C@H]2C)cc1	nt	nt	103.5	nt	nt	i
COc1ccc(CN(C)C[C@H]2OCCCC[C@@H](C)Oc3ccc(NS(=O)(=O)c4ccc(OC)cc4)cc3C(=O)N([C@@H](C)CO)C[C@@H]2C)cc1	i	nt	i	nt	nt	69
COc1ccc(-c2cc(COc3ccccc3)on2)cc1	i	i	i	i	i	i
O=C(/C=C\Nc1ccc2c(c1)OCO2)c1ccccn1	nt	i	nt	-54.5	i	nt
CN(C)S(=O)(=O)c1cccc(NC(=S)N/N=C/c2cccc(O)c2)c1	i	i	i	i	i	i
COc1cc(C2NC(=O)c3ccccc3O2)cc(OC)c1OC (centres undefined)	nt	i	i	i	i	nt
C[C@@H]1O[C@@H](O[C@H]2[C@H](Oc3cc(O)c4c(c3)OC(c3ccc(O)cc3)CC4=O)O[C@H](CO)[C@@H](O)[C@@H]2O)[C@H](O)[C@H](O)[C@H]1O (some centres undefined)	i	i	i	-54	i	i
O=C(Nc1cccc(C(F)(F)F)c1)Nc1ccc(N2CCCC2)c(S(=O)(=O)Nc2ccccc2Cl)c1	i	59	90	-58	92	nt
C[C@@H]1C[C@H]2[C@@H]3C[C@H](F)C4=CC(=O)C=C[C@]4(C)[C@@]3(F)[C@@H](O)C[C@]2(C)[C@@]1(O)C(=O)COC(=O)C(C)(C)C	i	75.9	i	i	i	i
CCCNC(=O)N1C[C@@H](C)[C@H](OC)CN(C)C(=O)c2ccc(NC(=O)C3CCC3)cc2OC[C@@H]1C	i	nt	i	nt	nt	i
COc1ccc(NC(=O)Nc2ccc3c(c2)C(=O)N([C@H](C)CO)C[C@H](C)[C@@H](CN(C)Cc2ccc4c(c2)OCO4)OCCCC[C@H](C)O3)cc1	i	nt	i	nt	nt	i
C[C@@H]1CN([C@H](C)CO)C(=O)c2c(c3ccccc3n2C)-c2ccccc2CO[C@@H]1CN(C)Cc1cccc(O)c1	i	nt	i	nt	nt	i
O=C(C[C@@H]1C[C@H]2c3cc(NC(=O)NC4CCCC4)ccc3O[C@H]2[C@H](CO)O1)NCC1CC1	i	nt	i	nt	nt	i
CC1C/C(=C\c2cccnc2)C(=O)/C(=C/c2cccnc2)C1 (centres undefined)	85	105	nt	-96	i	nt
C[C@H](CO)N1C[C@H](C)[C@@H](CN(C)Cc2ccc(Cl)c(Cl)c2)Oc2ccc(N(C)C)cc2CC1=O	i	nt	74.8	nt	nt	i
O=C(Cc1csc(Nc2nc(=S)[nH]c3ccccc23)n1)NCCCN1CCN(c2ccccc2F)CC1	i	i	65	i	i	i
COCC(=O)N1[C@H](C#N)[C@H](c2ccccc2-c2ccccc2F)[C@@H]1CO	i	nt	nt	nt	nt	i
Cc1ccc(C)c(S(=O)(=O)Nc2ccc(-n3cnnn3)cc2)c1	nt	i	nt	i	83	nt
CCOc1ccccc1C=C1CCc2ccccc2C1=O	i	i	i	i	i	i

Compound activity from PubChem.
